From PubChem BioAssay AID1159580 (chemical genetic matrix, 2015)
The campaign covered roughly 5,500 compounds. About 2,000 (36%) were called active. Roughly 18% stayed inconclusive and do not appear here. No stated cut-off is given here; in the data, active means normalized growth mostly below about 0.91 (no sharp cut-off); inconclusive means no clear call, values can overlap the other calls; inactive means mostly above about 0.92. The list shows a part of the results.

Experiment: chemical genetic growth profiling, strain panel (AID 1159580);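 further: tested at 20 µM; growth read once vehicle control cultures reached saturation at 30 °C; 1 = growth at the plate median or of vehicle wells; lower values mean less growth of the strain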
Details: growth OD

Measured: normalized growth

CCC(C)C(=O)c1c(O)c(C)c2oc3c(C)c(O)c(C(=O)C(C)CC)c(O)c3c2c1O (stereo not drawn)
active: S. cerevisiae deletion strains, locus YDL185W, strain tfp1, hits give low values 0.895 | S. cerevisiae deletion strains, locus YDR137W, strain rgp1, hits give low values 0.813 | S. cerevisiae deletion strains, locus YGL086W, strain mad1, hits give low values 1.12 [resistant] | S. cerevisiae deletion strains, locus YJL187C, strain SWE1 (second series), hits give low values 0.767 | S. cerevisiae deletion strains, locus YKL085W, strain MDH1 (second series), hits give low values 1.11 [resistant] | S. cerevisiae deletion strains, locus YKL085W, strain MDH1, hits give low values 1.11 [resistant] | S. cerevisiae deletion strains, locus YLR039C, strain RIC1, hits give low values 0.674 | S. cerevisiae deletion strains, locus YLR058C, strain SHM2, hits give low values 0.866
inactive: S. cerevisiae deletion strains, locus YAL021C, strain ccr4, hits give low values 0.972 | S. cerevisiae deletion strains, locus YAL026C, strain drs2, hits give low values 0.982 | S. cerevisiae deletion strains, locus YAL030W, strain snc1, hits give low values 0.983 | S. cerevisiae deletion strains, locus YBL061C, strain skt5, hits give low values 0.98 | S. cerevisiae deletion strains, locus YBR009C, strain hhf1, hits give low values 0.977 | S. cerevisiae deletion strains, locus YBR021W, strain FUR4, hits give low values 1.05 | S. cerevisiae deletion strains, locus YBR023C, strain chs3, hits give low values 0.971 | S. cerevisiae deletion strains, locus YBR171W, strain sec66, hits give low values 0.995 | S. cerevisiae deletion strains, locus YBR229C, strain ROT2, hits give low values 0.996 | S. cerevisiae deletion strains, locus YBR231C, strain swc5, hits give low values 0.925 | S. cerevisiae deletion strains, locus YBR279W, strain paf1, hits give low values 0.988 | S. cerevisiae deletion strains, locus YCL011C, strain gbp2, hits give low values 0.98 | S. cerevisiae deletion strains, locus YCL016C, strain dcc1, hits give low values 0.973 | S. cerevisiae deletion strains, locus YCL029C, strain bik1, hits give low values 0.943 | S. cerevisiae deletion strains, locus YCL069W, strain vba3, hits give low values 1 | S. cerevisiae deletion strains, locus YCR088W, strain abp1, hits give low values 0.997 | S. cerevisiae deletion strains, locus YDL005C, strain med2, hits give low values 0.979 | S. cerevisiae deletion strains, locus YDL035C, strain GPR1, hits give low values 0.953 | S. cerevisiae deletion strains, locus YDL040C, strain nat1, hits give low values 0.994 | S. cerevisiae deletion strains, locus YDL074C, strain BRE1, hits give low values 0.949 | S. cerevisiae deletion strains, locus YDL101C, strain DUN1, hits give low values 0.959 | S. cerevisiae deletion strains, locus YDL134C, strain PPH21, hits give low values 0.977 | S. cerevisiae deletion strains, locus YDL192W, strain arf1, hits give low values 0.976 | S. cerevisiae deletion strains, locus YDR001C, strain nth1, hits give low values 1.01 | S. cerevisiae deletion strains, locus YDR069C, strain doa4, hits give low values 0.919 | S. cerevisiae deletion strains, locus YDR101C, strain arx1, hits give low values 0.987 | S. cerevisiae deletion strains, locus YDR150W, strain NUM1, hits give low values 0.966 | S. cerevisiae deletion strains, locus YDR159W, strain sac3, hits give low values 0.965 | S. cerevisiae deletion strains, locus YDR162C, strain NBP2, hits give low values 0.997 | S. cerevisiae deletion strains, locus YDR195W, strain ref2 0.977 | S. cerevisiae deletion strains, locus YDR297W, strain sur2, hits give low values 0.989 | S. cerevisiae deletion strains, locus YDR318W, strain mcm21, hits give low values 0.967 | S. cerevisiae deletion strains, locus YDR334W, strain swr1, hits give low values 1 | S. cerevisiae deletion strains, locus YDR335W, strain msn5, hits give low values 0.997 | S. cerevisiae deletion strains, locus YDR388W, hits give low values 0.961 | S. cerevisiae deletion strains, locus YDR392W, strain spt3, hits give low values 0.921 | S. cerevisiae deletion strains, locus YDR502C, strain sam2, hits give low values 0.935 | S. cerevisiae deletion strains, locus YEL003W, strain gim4, hits give low values 0.983 | S. cerevisiae deletion strains, locus YEL037C, strain rad23, hits give low values 1.01 | S. cerevisiae deletion strains, locus YEL061C, strain CIN8 (second series), hits give low values 1 | S. cerevisiae deletion strains, locus YEL061C, strain CIN8, hits give low values 0.97 | S. cerevisiae deletion strains, locus YER015W, strain faa2, hits give low values 0.983 | S. cerevisiae deletion strains, locus YER016W, strain bim1, hits give low values 0.996 | S. cerevisiae deletion strains, locus YER110C, hits give low values 0.975 | S. cerevisiae deletion strains, locus YER111C, strain swi4, hits give low values 0.984 | S. cerevisiae deletion strains, locus YER155C, strain BEM2 (second series), hits give low values 0.934 | S. cerevisiae deletion strains, locus YER155C, strain BEM2, hits give low values 1.02 | S. cerevisiae deletion strains, locus YER167W, strain BCK2, hits give low values 0.956 | S. cerevisiae deletion strains, locus YFR010W, strain ubp6, hits give low values 0.978 | S. cerevisiae deletion strains, locus YGL078C, strain dbp3, hits give low values 0.987 | S. cerevisiae deletion strains, locus YGL167C, strain pmr1, hits give low values 1 | S. cerevisiae deletion strains, locus YGL173C, strain kem1, hits give low values 0.97 | S. cerevisiae deletion strains, locus YGL227W, strain vid30, hits give low values 1 | S. cerevisiae deletion strains, locus YGL240W, strain doc1, hits give low values 0.949 | S. cerevisiae deletion strains, locus YGL248W, strain PDE1, hits give low values 0.984 | S. cerevisiae deletion strains, locus YGL253W, strain hxk2, hits give low values 1 | S. cerevisiae deletion strains, locus YGR135W, strain pre9, hits give low values 0.941 | S. cerevisiae deletion strains, locus YGR252W, strain gcn5, hits give low values 1.09 | S. cerevisiae deletion strains, locus YHR013C, strain ard1, hits give low values 0.969 | S. cerevisiae deletion strains, locus YHR027C, strain rpn1, hits give low values 0.998 | S. cerevisiae deletion strains, locus YHR030C, strain SLT2, hits give low values 0.964 | S. cerevisiae deletion strains, locus YHR079C, strain IRE1 (second series), hits give low values 0.979 | S. cerevisiae deletion strains, locus YHR094C, strain hxt1, hits give low values 0.999 | S. cerevisiae deletion strains, locus YHR129C, strain ARP1, hits give low values 0.952 | S. cerevisiae deletion strains, locus YHR142W, strain chs7, hits give low values 1.02 | S. cerevisiae deletion strains, locus YHR200W, strain rpn10, hits give low values 0.988 | S. cerevisiae deletion strains, locus YIL066C, strain RNR3, hits give low values 0.943 | S. cerevisiae deletion strains, locus YIL073C, strain SPO22, hits give low values 1.01 | S. cerevisiae deletion strains, locus YIL125W, strain kgd1, hits give low values 0.997 | S. cerevisiae deletion strains, locus YIR030C, strain dcg1, hits give low values 0.978 | S. cerevisiae deletion strains, locus YJL092W, strain hpr5, hits give low values 1 | S. cerevisiae deletion strains, locus YJL095W, strain BCK1 (second series), hits give low values 0.985 | S. cerevisiae deletion strains, locus YJL095W, strain BCK1, hits give low values 0.882 | S. cerevisiae deletion strains, locus YJL115W, strain asf1, hits give low values 1.01 | S. cerevisiae deletion strains, locus YJL129C, strain trk1, hits give low values 1.02 | S. cerevisiae deletion strains, locus YJL134W, strain LCB3, hits give low values 0.978 | S. cerevisiae deletion strains, locus YJL154C, strain vps35, hits give low values 1.01 | S. cerevisiae deletion strains, locus YJL164C, strain tpk1, hits give low values 0.977 | S. cerevisiae deletion strains, locus YJL166W, strain qcr8, hits give low values 0.983 | S. cerevisiae deletion strains, locus YJL168C, strain set2, hits give low values 0.983 | S. cerevisiae deletion strains, locus YJL187C, strain SWE1, hits give low values 0.983 | S. cerevisiae deletion strains, locus YJR043C, strain POL32, hits give low values 0.936 | S. cerevisiae deletion strains, locus YJR075W, strain HOC1, hits give low values 0.96 | S. cerevisiae deletion strains, locus YKL068W, hits give low values 0.965 | S. cerevisiae deletion strains, locus YKL160W, strain elf1, hits give low values 0.979 | S. cerevisiae deletion strains, locus YKR001C, strain vps1, hits give low values 0.952 | S. cerevisiae deletion strains, locus YKR026C, strain gcn3, hits give low values 1.01 | S. cerevisiae deletion strains, locus YKR091W, strain srl3, hits give low values 0.992 | S. cerevisiae deletion strains, locus YLL001W, strain dnm1, hits give low values 0.98 | S. cerevisiae deletion strains, locus YLL026W, hits give low values 0.996 | S. cerevisiae deletion strains, locus YLL041C, strain sdh2, hits give low values 1.01 | S. cerevisiae deletion strains, locus YLR027C, strain aat2, hits give low values 0.965 | S. cerevisiae deletion strains, locus YLR102C, strain apc9, hits give low values 0.98 | S. cerevisiae deletion strains, locus YLR221C, strain rsa3, hits give low values 0.957 | S. cerevisiae deletion strains, locus YLR258W, strain gsy2, hits give low values 0.971 | S. cerevisiae deletion strains, locus YLR262C, strain YPT6 (second series), hits give low values 0.949 | S. cerevisiae deletion strains, locus YLR262C, strain YPT6, hits give low values 0.773 | S. cerevisiae deletion strains, locus YLR268W, strain sec22, hits give low values 0.904 | S. cerevisiae deletion strains, locus YLR320W, strain mms22, hits give low values 0.954 | S. cerevisiae deletion strains, locus YLR330W, strain CHS5, hits give low values 0.979 | S. cerevisiae deletion strains, locus YLR342W, strain FKS1 (second series), hits give low values 0.92 | S. cerevisiae deletion strains, locus YLR342W, strain FKS1, hits give low values 0.968 | S. cerevisiae deletion strains, locus YLR357W, strain rsc2, hits give low values 0.957 | S. cerevisiae deletion strains, locus YLR370C, strain arc18, hits give low values 0.983 | S. cerevisiae deletion strains, locus YLR371W, strain rom2, hits give low values 0.973 | S. cerevisiae deletion strains, locus YLR384C, strain iki3, hits give low values 0.975 | S. cerevisiae deletion strains, locus YLR418C, strain cdc73, hits give low values 0.974 | S. cerevisiae deletion strains, locus YML016C, strain PPZ1, hits give low values 0.974 | S. cerevisiae deletion strains, locus YML032C, strain rad52, hits give low values 0.94 | S. cerevisiae deletion strains, locus YML120C, strain ndi1, hits give low values 0.989 | S. cerevisiae deletion strains, locus YML124C, strain tub3, hits give low values 0.992 | S. cerevisiae deletion strains, locus YMR058W, strain fet3, hits give low values 0.986 | S. cerevisiae deletion strains, locus YMR078C, strain ctf18, hits give low values 0.989 | S. cerevisiae deletion strains, locus YMR125W, strain sto1, hits give low values 0.969 | S. cerevisiae deletion strains, locus YMR129W, hits give low values 0.981 | S. cerevisiae deletion strains, locus YMR205C, strain PFK2, hits give low values 0.967 | S. cerevisiae deletion strains, locus YMR223W, strain ubp8, hits give low values 0.957 | S. cerevisiae deletion strains, locus YMR231W, strain pep5, hits give low values 0.993 | S. cerevisiae deletion strains, locus YMR263W, strain SAP30, hits give low values 0.975 | S. cerevisiae deletion strains, locus YMR307W, strain GAS1, hits give low values 1.09 | S. cerevisiae deletion strains, locus YNL067W, strain RPL9B, hits give low values 0.964 | S. cerevisiae deletion strains, locus YNL071W, strain lat1, hits give low values 1 | S. cerevisiae deletion strains, locus YNL153C, strain GIM3, hits give low values 0.928 | S. cerevisiae deletion strains, locus YNL209W, strain ssb2, hits give low values 0.982 | S. cerevisiae deletion strains, locus YNL233W, strain BNI4, hits give low values 0.993 | S. cerevisiae deletion strains, locus YNL248C, strain rpa49, hits give low values 0.91 | S. cerevisiae deletion strains, locus YNL250W, strain rad50, hits give low values 0.966 | S. cerevisiae deletion strains, locus YNL271C, strain bni1, hits give low values 0.987 | S. cerevisiae deletion strains, locus YNL298W, strain CLA4, hits give low values 0.972 | S. cerevisiae deletion strains, locus YNL307C, strain MCK1, hits give low values 0.982 | S. cerevisiae deletion strains, locus YNL322C, strain KRE1 (second series), hits give low values 0.978 | S. cerevisiae deletion strains, locus YNR049C, strain mso1, hits give low values 0.994 | S. cerevisiae deletion strains, locus YNR052C, strain pop2, hits give low values 0.966 | S. cerevisiae deletion strains, locus YOL012C, strain htz1 0.792 | S. cerevisiae deletion strains, locus YOL147C, strain pex11, hits give low values 0.986 | S. cerevisiae deletion strains, locus YOR001W, strain rrp6, hits give low values 0.954 | S. cerevisiae deletion strains, locus YOR061W, strain CKA2, hits give low values 0.932 | S. cerevisiae deletion strains, locus YOR069W, strain VPS5, hits give low values 0.977 | S. cerevisiae deletion strains, locus YOR070C, strain gyp1, hits give low values 0.966 | S. cerevisiae deletion strains, locus YOR080W, strain dia2, hits give low values 0.978 | S. cerevisiae deletion strains, locus YOR083W, strain WHI5, hits give low values 1 | S. cerevisiae deletion strains, locus YOR106W, strain vam3, hits give low values 0.973 | S. cerevisiae deletion strains, locus YOR136W, strain idh2, hits give low values 0.986 | S. cerevisiae deletion strains, locus YOR144C, strain elg1, hits give low values 0.992 | S. cerevisiae deletion strains, locus YOR184W, strain ser1, hits give low values 0.977 | S. cerevisiae deletion strains, locus YOR265W, strain rbl2, hits give low values 0.981 | S. cerevisiae deletion strains, locus YOR270C, strain vph1, hits give low values 0.921 | S. cerevisiae deletion strains, locus YOR290C, strain snf2, hits give low values 0.967 | S. cerevisiae deletion strains, locus YOR316C, strain cot1, hits give low values 0.974 | S. cerevisiae deletion strains, locus YPL051W, strain arl3, hits give low values 0.923 | S. cerevisiae deletion strains, locus YPL078C, strain atp4, hits give low values 0.992 | S. cerevisiae deletion strains, locus YPL106C, strain sse1, hits give low values 0.966 | S. cerevisiae deletion strains, locus YPL240C, strain hsp82, hits give low values 0.995 | S. cerevisiae deletion strains, locus YPL241C, strain CIN2, hits give low values 0.995 | S. cerevisiae deletion strains, locus YPR119W, strain clb2, hits give low values 0.99 | S. cerevisiae deletion strains, locus YPR141C, strain kar3, hits give low values 0.967 | S. cerevisiae deletion strains, locus YPR163C, strain tif3, hits give low values 0.994 | S. cerevisiae deletion strains, locus YPR167C, strain met16, hits give low values 0.976 | S. cerevisiae deletion strains, strain wtn01, hits give low values 0.969 | S. cerevisiae strains, strain wild type, hits give low values 0.965
